Data: PubChem BioAssay (NCI)
This is part of a sample that, as a whole, favours compounds with a hit. Of some 83,000 tested, about 20% had one in any assay.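 Note: values are percent growth. 100 is the growth of untreated cells, values between 100 and 0 indicate rising inhibition; between -100 and 0 indicates cell death.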 A number with no mark means an inactive call. Active and inactive are the calls of the source. Rule for the calls: active = growth percent below 10; inactive = the rest.

Assays:
Assay in all cases: NCI-60 one-dose screen, 48 h (100 = growth as untreated, 0 = no growth, -100 = all killed)
SK-MEL-2 melanoma = details: 10 µM unless noted
EKVX NSCLC = details: 10 µM unless noted
SN12C renal = details: 10 µM unless noted
UO-31 renal = details: 10 µM unless noted
TK-10 renal = details: 10 µM unless noted
ACHN renal = details: 10 µM unless noted
CAKI-1 renal = details: 10 µM
A498 renal = details: 10 µM unless noted
CCRF-CEM leukemia = details: 10 µM unless noted
MOLT-4 leukemia = details: 10 µM unless noted
SR leukemia = details: 10 µM unless noted
RPMI-8226 leukemia = details: 10 µM unless noted
OVCAR-8 ovarian = details: 10 µM unless noted
OVCAR-5 ovarian = details: 10 µM unless noted
OVCAR-4 ovarian = details: 10 µM unless noted
SK-OV-3 ovarian = details: 10 µM unless noted
IGROV1 ovarian = details: 10 µM unless noted
OVCAR-3 ovarian = details: 10 µM unless noted
HS 578T breast = details: 10 µM unless noted
NCI/ADR-RES ovarian = details: 10 µM unless noted

SMILES	growth (SK-MEL-2 melanoma)	growth (EKVX NSCLC)	growth (SN12C renal)	growth (UO-31 renal)	growth (TK-10 renal)	growth (ACHN renal)	growth (CAKI-1 renal)	growth (A498 renal)	growth (CCRF-CEM leukemia)	growth (MOLT-4 leukemia)	growth (SR leukemia)	growth (RPMI-8226 leukemia)	growth (OVCAR-8 ovarian)	growth (OVCAR-5 ovarian)	growth (OVCAR-4 ovarian)	growth (SK-OV-3 ovarian)	growth (IGROV1 ovarian)	growth (OVCAR-3 ovarian)	growth (HS 578T breast)	growth (NCI/ADR-RES ovarian)
O=C(Nc1ccc(F)cc1)c1cc(-c2ccc(F)cc2F)ccc1O	-8.37% (active)	30.5%	3.57% (active)	-8.25% (active)	13.1%	9.87% (active)	-0.83% (active)	-28.7% (active)	17.8%	13.9%	26.2%	-11.7% (active)	7.54% (active)	69.4%	11.2%	-8.88% (active)	14.7%	6.06% (active)	6.19% (active)	5.27% (active)
O=C1[C@@H]2Cc3c([nH]c4ccccc34)[C@H](c3c(Cl)cccc3Cl)N2C(=O)CN1C1CCN(Cc2c(F)cccc2F)CC1	110%	60.6%	50.6%	74.9%	106%	81.6%	78.6%	103%	65.5%	58.8%	35.4%	67.9%	79.3%	92.4%	76.3%	96.8%	59.5%	113%	44.7%	85.3%
Oc1ccc(CSc2nnc(-c3ccc(Cl)cc3)o2)c2cccnc12	54.9%	34%	37.4%	2.83% (active)	39.1%	11.4%	20.2%	75.5%	13.3%	15.3%	34.3%	18.6%	18.9%	73.1%	19.8%	20.3%	16.4%	30.8%	1.27% (active)	9.8% (active)
O=C(/C=C/c1cn(-c2ccccc2)nc1-c1ccc(Cl)cc1)c1cc2ccccc2oc1=O	88%	79.8%	31%	39.8%	113%	59.9%	29.2%	111%	50.7%	55.3%	45.2%	70.8%	52.8%	98%	57.2%	92.7%	35.4%	82.8%	66.5%	71.9%
CCN(CC)c1ccc2cc(C(=O)NCCOCCOCCOCCn3cc(CCC(=O)Nc4ccc(C(=O)c5ccc(NC(=O)OC(C)(C)C)cc5)cc4)nn3)c(=O)oc2c1	67.6%	73.5%	68.7%	62.5%	95.6%	84.1%	25.7%	84.8%	19%	21.4%	44%	16.2%	17.4%	99.8%	33.5%	98.3%	41.1%	44.6%	83.7%	88.3%
O=C(O)c1ccc(-n2cc(CNc3ccc(Cl)cc3)c(-c3ccc(F)cc3)n2)cc1	99.1%	81.1%	99%	80.5%	119%	78.9%	83.8%	88.6%	91.8%	85.4%	121%	80.2%	92.4%	106%	101%	110%	102%	105%	100%	102%
O=C(c1cccc(F)c1)n1ccc2cc(NC(=S)Nc3cccnc3)ccc21	102%	105%	95.9%	83.3%	94.8%	103%	97%	92.4%	83.1%	84.9%	81.6%	99.3%	102%	101%	103%	105%	97.4%	107%	94.4%	105%
NC(=O)c1c(NC(=O)c2cccc(C(F)(F)F)c2F)sc2c1CCC(=O)C2	102%	40.8%	27.2%	-7.62% (active)	29.8%	6.7% (active)	-8.99% (active)	70.9%	11.7%	13.5%	18.7%	-5.06% (active)	18.3%	15.6%	6.91% (active)	77.2%	23.7%	11.6%	33.9%	11%
Oc1ccc(CSc2nnc(-c3ccc(Oc4ccccc4)cc3)o2)c2cccnc12	39.9%	23.6%	23.8%	2.75% (active)	34.8%	-2.93% (active)	60.3%	78.9%	16%	26.9%	32.2%	23.5%	24.2%	48.3%	-36.5% (active)	22%	26.1%	-28.7% (active)	10.4%	12.6%
COc1ccc([C@H]2c3[nH]c4ccccc4c3C[C@@H]3C(=O)N(C4CCN(Cc5ccccc5)CC4)CC(=O)N23)c(OC)c1	103%	64.5%	75.6%	42.6%	103%	76%	56.4%	93.8%	61.8%	45.1%	29.9%	52.9%	88.7%	90%	82.7%	93%	50.6%	80.4%	82.3%	68.3%
O=C1NC(=O)/C(=C/c2ccc(OCc3cc4ccccc4nc3Cl)cc2)S1	112%	99.3%	95.9%	80.6%	110%	92.8%	97.1%	100%	88.9%	101%	91%	78.7%	99%	114%	93.5%	109%	108%	104%	111%	100%
NC(=O)N1N=C(c2cc3ccccc3oc2=O)CC1c1cn(-c2ccccc2)nc1-c1ccc(Cl)cc1 (stereo not given)	71.8%	24.3%	47.4%	17.8%	93.4%	32.5%	32.9%	54.5%	7.27% (active)	17.3%	44.2%	48.4%	37.1%	64.9%	34.9%	75.6%	28.8%	17.6%	65.1%	29.3%
O=C(CCCCCCN1CC(=O)N2[C@@H](c3cccc(Br)c3)c3[nH]c4ccccc4c3C[C@H]2C1=O)NO	33.5%	54.8%	44.7%	46.2%	28.1%	73.4%	23.1%	49.4%	14.9%	12.4%	37.4%	13.4%	24.9%	29%	48.9%	13.9%	2.39% (active)	6.19% (active)	61.4%	91.9%
NS(=O)(=O)c1ccc(Nc2nc(N/N=C/c3ccc(C(F)(F)F)cc3)nc(Nc3ccccc3)n2)cc1	28.7%	53.7%	42.9%	60.3%	64.3%	39.6%	33.7%	39.6%	12%	9.74% (active)	7.13% (active)	-5.16% (active)	33%	67.5%	40.9%	55.5%	31.2%	11.7%	8.82% (active)	87.4%
COc1ccc(N2C(=O)c3cc(OC)c(OC)cc3NC2SCc2ccccc2)cc1 (stereo not given)	99.6%	91.8%	102%	88.4%	129%	94.3%	104%	107%	105%	88%	83.5%	114%	103%	109%	102%	112%	102%	125%	125%	99.7%
